The target in one assay is DEXI. Kind of assay: pooled miR-30 sensor sort-seq; sequence = guide strand. Particulars: shRNA.
For TAACGTGGCACTCACCAGCATG, the sensor-assay potency score (higher = more potent) is -1.35.

TCAAACAGGAACCTCTCTGTTG: the sensor-assay potency score (higher = more potent) is -0.754. On the same count and under the same terms, in the case of TCAAAGACGTCGAGCTCCGAGT it was -0.796; in that of AATCTCTCTTCCACTCTCCTGG, -0.0495.

The target in another assay is DGKE. Described as above. To be noted: shRNA.
TTAATTTGATCTTTCCACCCAC registered a sensor-assay potency score (higher = more potent) of 0.385.

In turn, TTGACAGCCACACTGCTGCTTG registered a sensor-assay potency score (higher = more potent) of 0.0149.

TTGAACTTTCCATCGATCTAGT yielded a sensor-assay potency score (higher = more potent) of 0.305. Still for that read-out and setting: in the case of TTACTTGAACTTTCCATCGATC it was -0.458.

As to TTCTTGAGCATAATCTCCTTGC, the sensor-assay potency score (higher = more potent) is -0.369.

In turn, TTGCACTAAACAATCTTTGGTT gave a sensor-assay potency score (higher = more potent) of 0.42. With TTTAATTCCATCTGCTTCCATT, the sensor-assay potency score (higher = more potent) is -0.836. Same read-out and setting: in the case of TTTGACAGTAATCATTTCCTTT it was -0.513; in that of TGAACATGTATCTACTTGCGTG, -0.503.

In the case of TTTGTTACTTGAACTTTCCATC, the sensor-assay potency score (higher = more potent) was -0.49. In the case of TTTTGGATGAACATGTATCTAC, the sensor-assay potency score (higher = more potent) was -0.088.

For a further assay, the target named is DGKH. The description is as above. Particulars: shRNA.
Consider TAACATTTTGTTGATAATCGAA, for which the sensor-assay potency score (higher = more potent) is -0.475. Turning to TATGTCATTATACTCCACCTGT, the sensor-assay potency score (higher = more potent) is -0.182.

As to TTGCTCTACAGAAACCATCGGA, the sensor-assay potency score (higher = more potent) turned out to be 0.0953. With TAGAGGACTAACACAGAACGAA, the sensor-assay potency score (higher = more potent) is -0.365. TACAGTTTCACATAGCGTCTTG: the sensor-assay potency score (higher = more potent) is -0.34.

For TTCATCTTCTATAATGTCCTTC, the sensor-assay potency score (higher = more potent) worked out at 0.785.

On to TTTCTTTAAACTATTTGCCCGC, for which the sensor-assay potency score (higher = more potent) is -0.524. On the same count and under the same terms, for TGAACTTGTCTTCTGCTTCTGA the value was 0.759. The same measure, in the same setting: for TTTACCAGAATCACACTTCTGC the value was 0.827; for TTGAATTTACACACTTCGCAGG, -0.529; for TAAATCAAACACCTGAGCCGGA, 0.112. Still for that read-out and setting: for TTGTTGATAATCGAACTCCCAG the value was -0.448.

Another assay addresses DHCR7. Described as above. To be noted: shRNA.
TGAATTTGCAGTCTCTGGCGCT came in with a sensor-assay potency score (higher = more potent) of 0.0615. Same read-out and setting: in the case of TTAAACTCGATGCCCATCATGT it was -0.575. For TATAGGTGGAGTCTTGGCCCAG, the sensor-assay potency score (higher = more potent) is -1.1. Regarding TTGCCTGTGAATTTGCAGTCTC, the sensor-assay potency score (higher = more potent) is -0.449. For the sequence ATGGTCTTCAGGTACCAGGTTT, the sensor-assay potency score (higher = more potent) is -0.879. Consider TTGAAGTCAAACCACTTCCCGA, for which the sensor-assay potency score (higher = more potent) was -0.639. On the same count and under the same terms, for TTGCTGTGGTGCCTCTGCCCAT the value was -1.54.

TACTTGTTCACAACCCCTGCAG: the sensor-assay potency score (higher = more potent) is -0.0403. On the same count and under the same terms, for AACAGCTTGAAGTCAAACCACT the value was -1.51; for TAGGAAGATGACGCTCGCCAGT, -1.46. In the case of TGAAGTCAAACCACTTCCCGAT, the sensor-assay potency score (higher = more potent) was -0.223. In the case of TTGTCGAAGATGATGGTGGGCG, the sensor-assay potency score (higher = more potent) is -0.346. The same measure, in the same setting: for TCAATGGTCTTCAGGTACCAGG the value was -1.35.
Note: reference of the scale not given here.
